Laboratory results from ChEMBL document CHEMBL2218924, “A broad activity screen in support of a chemogenomic map for kinase signalling research and drug discovery” (Biochem J, 2013).

Key:
[1] = target: T1, Mitogen-activated protein kinase kinase kinase 7 (Homo sapiens) (UniProt O43318); settings: at 10 µM
T1 sequence (whole entry): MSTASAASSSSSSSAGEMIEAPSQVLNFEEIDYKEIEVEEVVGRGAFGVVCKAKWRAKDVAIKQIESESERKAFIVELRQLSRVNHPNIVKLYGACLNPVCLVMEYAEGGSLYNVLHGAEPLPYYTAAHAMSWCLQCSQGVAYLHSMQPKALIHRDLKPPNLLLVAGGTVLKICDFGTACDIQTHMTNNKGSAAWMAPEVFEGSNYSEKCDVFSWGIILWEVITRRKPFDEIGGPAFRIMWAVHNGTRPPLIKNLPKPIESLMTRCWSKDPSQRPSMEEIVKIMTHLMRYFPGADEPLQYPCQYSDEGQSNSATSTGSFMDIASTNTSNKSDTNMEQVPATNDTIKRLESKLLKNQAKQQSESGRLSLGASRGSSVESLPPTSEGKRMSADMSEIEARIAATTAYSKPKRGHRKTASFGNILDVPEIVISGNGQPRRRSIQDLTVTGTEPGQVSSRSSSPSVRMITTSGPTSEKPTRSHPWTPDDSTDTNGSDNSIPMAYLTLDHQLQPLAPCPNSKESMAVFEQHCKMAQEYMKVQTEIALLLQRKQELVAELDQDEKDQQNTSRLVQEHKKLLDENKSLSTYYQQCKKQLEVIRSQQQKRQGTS

[2] = target: T2, Serine/threonine-protein kinase TAO1 (Homo sapiens) (UniProt Q7L7X3); settings: at 1 µM
T2 sequence (whole entry): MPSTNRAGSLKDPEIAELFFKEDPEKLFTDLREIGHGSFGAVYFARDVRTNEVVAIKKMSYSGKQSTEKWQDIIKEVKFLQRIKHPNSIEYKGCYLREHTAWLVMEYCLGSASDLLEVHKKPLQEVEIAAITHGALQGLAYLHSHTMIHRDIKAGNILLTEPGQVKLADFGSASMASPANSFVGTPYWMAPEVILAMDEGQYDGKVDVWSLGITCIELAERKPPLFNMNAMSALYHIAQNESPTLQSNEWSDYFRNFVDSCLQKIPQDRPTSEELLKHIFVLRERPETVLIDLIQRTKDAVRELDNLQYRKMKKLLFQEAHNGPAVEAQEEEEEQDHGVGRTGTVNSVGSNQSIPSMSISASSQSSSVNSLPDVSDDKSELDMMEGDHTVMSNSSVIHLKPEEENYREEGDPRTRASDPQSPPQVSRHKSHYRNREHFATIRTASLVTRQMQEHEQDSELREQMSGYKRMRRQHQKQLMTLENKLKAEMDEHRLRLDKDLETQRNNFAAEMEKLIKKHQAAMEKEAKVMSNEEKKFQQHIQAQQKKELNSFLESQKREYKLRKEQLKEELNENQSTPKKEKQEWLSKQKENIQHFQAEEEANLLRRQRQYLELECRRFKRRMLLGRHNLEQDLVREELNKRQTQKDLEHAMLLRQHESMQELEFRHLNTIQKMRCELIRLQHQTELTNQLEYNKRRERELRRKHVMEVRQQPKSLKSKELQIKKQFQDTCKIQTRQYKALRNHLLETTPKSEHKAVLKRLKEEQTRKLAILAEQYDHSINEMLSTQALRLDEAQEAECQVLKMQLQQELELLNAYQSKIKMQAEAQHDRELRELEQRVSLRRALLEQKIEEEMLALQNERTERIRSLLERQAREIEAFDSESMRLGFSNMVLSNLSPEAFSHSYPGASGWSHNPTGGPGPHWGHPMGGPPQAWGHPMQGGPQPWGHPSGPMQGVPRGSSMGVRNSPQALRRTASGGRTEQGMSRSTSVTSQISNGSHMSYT

[3] = target: T2, Serine/threonine-protein kinase TAO1 (Homo sapiens); settings: at 10 µM
[4] = target: T3, Serine/threonine-protein kinase TAO3 (Homo sapiens) (UniProt Q9H2K8); settings: at 10 µM
T3 sequence (whole entry): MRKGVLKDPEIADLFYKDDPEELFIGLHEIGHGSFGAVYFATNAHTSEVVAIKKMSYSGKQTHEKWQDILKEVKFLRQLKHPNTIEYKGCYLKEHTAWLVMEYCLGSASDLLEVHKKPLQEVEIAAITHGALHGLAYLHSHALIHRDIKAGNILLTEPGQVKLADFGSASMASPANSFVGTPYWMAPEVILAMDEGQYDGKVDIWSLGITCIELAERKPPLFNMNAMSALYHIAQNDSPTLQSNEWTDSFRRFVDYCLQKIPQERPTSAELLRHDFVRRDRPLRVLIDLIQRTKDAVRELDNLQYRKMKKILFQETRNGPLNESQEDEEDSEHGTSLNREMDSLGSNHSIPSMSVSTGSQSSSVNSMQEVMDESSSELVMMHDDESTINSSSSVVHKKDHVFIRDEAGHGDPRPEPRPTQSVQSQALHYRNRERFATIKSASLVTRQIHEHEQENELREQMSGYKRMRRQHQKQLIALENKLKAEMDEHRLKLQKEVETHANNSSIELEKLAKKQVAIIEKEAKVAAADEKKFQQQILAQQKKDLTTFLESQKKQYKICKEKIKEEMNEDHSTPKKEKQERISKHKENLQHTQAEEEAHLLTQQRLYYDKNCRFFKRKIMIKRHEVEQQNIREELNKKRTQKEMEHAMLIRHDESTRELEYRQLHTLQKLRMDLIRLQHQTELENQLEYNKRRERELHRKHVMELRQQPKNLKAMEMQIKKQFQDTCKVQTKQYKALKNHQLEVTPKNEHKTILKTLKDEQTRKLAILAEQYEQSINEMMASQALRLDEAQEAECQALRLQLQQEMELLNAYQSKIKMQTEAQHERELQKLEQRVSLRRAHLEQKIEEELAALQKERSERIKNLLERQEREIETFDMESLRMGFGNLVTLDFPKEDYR

[5] = target: T4, Serine/threonine-protein kinase TBK1 (Homo sapiens) (UniProt Q9UHD2); settings: at 10 µM
T4 sequence (whole entry): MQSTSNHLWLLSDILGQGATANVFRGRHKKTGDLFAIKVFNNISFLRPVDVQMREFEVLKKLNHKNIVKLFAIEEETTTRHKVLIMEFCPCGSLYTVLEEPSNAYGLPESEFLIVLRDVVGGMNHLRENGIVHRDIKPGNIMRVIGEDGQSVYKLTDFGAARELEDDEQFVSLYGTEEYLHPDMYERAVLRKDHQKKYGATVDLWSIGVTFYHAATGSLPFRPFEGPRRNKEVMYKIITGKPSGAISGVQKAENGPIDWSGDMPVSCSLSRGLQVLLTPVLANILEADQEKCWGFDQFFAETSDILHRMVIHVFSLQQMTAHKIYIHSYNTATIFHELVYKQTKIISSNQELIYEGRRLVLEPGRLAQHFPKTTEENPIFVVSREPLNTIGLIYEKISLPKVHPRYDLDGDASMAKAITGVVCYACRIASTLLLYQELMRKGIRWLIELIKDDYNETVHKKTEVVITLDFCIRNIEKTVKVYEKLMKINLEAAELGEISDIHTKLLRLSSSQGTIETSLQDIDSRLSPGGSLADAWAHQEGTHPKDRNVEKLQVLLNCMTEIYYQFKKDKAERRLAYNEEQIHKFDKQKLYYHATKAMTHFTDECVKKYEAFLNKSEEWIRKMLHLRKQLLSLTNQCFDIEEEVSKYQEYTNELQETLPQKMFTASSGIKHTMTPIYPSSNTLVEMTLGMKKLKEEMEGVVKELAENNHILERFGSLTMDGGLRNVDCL

[6] = target: T4, Serine/threonine-protein kinase TBK1 (Homo sapiens); settings: at 1 µM

Structure (SMILES) | residual activity [1] [%] | residual activity [2] [%] | residual activity [3] [%] | residual activity [4] [%] | residual activity [5] [%] | residual activity [6] [%]
Fc1ccc(-c2nc3n(c2-c2ccncc2)CCS3)cc1 | 88 | 99 | 83 | 76 | 89 | –
CCN1/C(=C/C(C)=O)Sc2ccc(OC)cc21 | 80 | 75 | 46 | – | 51 | 70
